From PubChem BioAssay (EPA / NIEHS) come the findings set out here.

Records with an inconclusive call do not appear. Active and inactive are the calls of the source. Rule for the calls, unless noted: active = hit-call score of the fitted dose curve at least 0.9, where 1 is the maximum; inactive = score below 0.9.

The nature of assay [1]: BSK_3C_SRB: Viability Assessment in the BioMAP Diversity Plus: 3C Assay (AID 2283023).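 Note: fitted both ways against DMSO so a hit may be signal rise or drop.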 Conditions: primary human endothelial cells (HUVEC). In short, it runs like this: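 HUVEC, 24 h post-dose; 10% TCA fix, 0.1% SRB stain, A560 nm. Bidirectional curve fit vs DMSO negative control.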
Read-out in assay [2]: Matrix Metallopeptidase 1 (MMP1), MMP1 (gene 4312)
Kind of assay: BSK_BE3C_MMP1: BioMAP Diversity Plus: BE3C Assay for Matrix Metallopeptidase 1 (MMP1) Biomarker Activity (AID 2283024). The conditions noted are these: primary human bronchial epithelial cells; actives raise or lower the signal. Put shortly: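 MMP1 signal, measured by ELISA after a 24 h chemical exposure of human primary bronchial epithelial cells, is analysed with bidirectional fitting using DMSO as negative control.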

The nature of assay [3]: BSK_3C_Vis: BioMAP Diversity Plus: 3C Assay for Morphology Visualization (AID 2283025).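 Note: fitted both ways so gain or loss versus DMSO counts.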 The conditions noted are these: primary human endothelial cells (HUVEC). In short, it runs like this:
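Morphology read by light microscopy serves as a background control for the multiplexed 3C assay in human umbilical vein endothelial cells, taken 24 h after dosing, with DMSO as the negative control and bidirectional curve fitting.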

Read-out in assay [4]: Pselectin, SELP (gene 6403)
Kind of assay: BSK_4H_Pselectin: BioMAP Diversity Plus: 4H Assay for Pselectin Biomarker Activity (AID 2283026). The conditions noted are these: primary human endothelial cells (HUVEC); actives raise or lower the signal. In short, it runs like this: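 Endothelial primary cells (human umbilical vein) are dosed, incubated 24 h, and assayed for surface P-selectin by ELISA; responses in either direction are fitted relative to the DMSO negative control.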

Assay [5] can be described thus: BSK_4H_SRB: Viability Assessment in the BioMAP Diversity Plus: 4H Assay (AID 2283027).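 For AC50: curves fitted both ways versus DMSO so AC50 may be loss or gain.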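 Note: cells exposed to compound for 24 h before staining.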 Conditions: primary human endothelial cells (HUVEC). In short, it runs like this:
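Cytotoxicity read-out in primary human endothelial cells: after 24 h compound exposure, cells were TCA-fixed (10%), stained with 0.1% SRB and absorbance taken at 560 nm. Values fitted in both directions relative to DMSO.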

The nature of assay [6]: BSK_BE3C_SRB: Viability Assessment in the BioMAP Diversity Plus: BE3C Assay (AID 2283028).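 For AC50: fitted both ways so AC50 may mark signal gain or loss versus DMSO.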 Conditions: primary human bronchial epithelial cells. Put shortly: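 Primary human bronchial epithelium; chemical dosing, 24 h; 10% TCA fix, 0.1% SRB stain, A560; bidirectional fit vs DMSO baseline.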
Read-out in assay [7]: Thrombomodulin, THBD (gene 7056)
Description: BSK_3C_Thrombomodulin: BioMAP Diversity Plus: 3C Assay for Thrombomodulin Biomarker Activity (AID 2283029). The conditions noted are these: primary human endothelial cells (HUVEC); actives raise or lower the signal. Put shortly: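 Endothelial cells from umbilical vein are dosed with test chemical and incubated 24 h. Thrombomodulin is then quantified by ELISA, with DMSO serving as negative control and activity baseline.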

Read-out in assay [8]: Urokinase-type plasminogen activator receptor (uPAR), PLAUR (gene 5329)
Kind of assay: BSK_4H_uPAR: BioMAP Diversity Plus: 4H Assay for Urokinase-type plasminogen activator receptor (uPAR) Biomarker Activity (AID 2283030). Conditions: primary human endothelial cells (HUVEC); actives raise or lower the signal. In short, it runs like this: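 HUVEC, 24 h post-dose; uPAR by ELISA; bidirectional fit vs DMSO baseline.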

Read-out in assay [9]: Vascular endothelial growth factor receptor 2 (Homo sapiens) (UniProt P35968)
Kind of assay: BSK_4H_VEGFRII: BioMAP Diversity Plus: 4H Assay for Vascular endothelial growth factor receptor 2 (VEGFR2) Biomarker Activity (AID 2283031).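 For AC50: cell-surface VEGFR2 protein level quantified by ELISA.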 Conditions: primary human endothelial cells (HUVEC); actives raise or lower the signal. In short, it runs like this: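 HUVEC (human primary), 4H system; 24 h post-dose; VEGFRII by ELISA; bidirectional curve fit vs DMSO baseline; gain or loss of signal scored.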

Assay [10] has as its target human Vitamin D Receptor (VDR), VDR (gene 7421) (UniProt P11473). Kind of assay: ATG_VDR_TRANS: Attagene TRANS-FACTORIAL HepG2 Assay for human Vitamin D Receptor (VDR) (AID 2283022; active = hit-call score of the fitted dose curve at least 0.9, where 1 is the maximum). Put shortly: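 RT-PCR/capillary electrophoresis read-out of reporter mRNA induction in transiently transfected HepG2; 24 h dosing; chimeric NR-Gal4 (TRANS format); gain-of-signal fit against DMSO baseline.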

Chain of human Vitamin D Receptor (VDR), VDR (gene 7421) (P11473 whole entry, looked up, the tested form may be a part): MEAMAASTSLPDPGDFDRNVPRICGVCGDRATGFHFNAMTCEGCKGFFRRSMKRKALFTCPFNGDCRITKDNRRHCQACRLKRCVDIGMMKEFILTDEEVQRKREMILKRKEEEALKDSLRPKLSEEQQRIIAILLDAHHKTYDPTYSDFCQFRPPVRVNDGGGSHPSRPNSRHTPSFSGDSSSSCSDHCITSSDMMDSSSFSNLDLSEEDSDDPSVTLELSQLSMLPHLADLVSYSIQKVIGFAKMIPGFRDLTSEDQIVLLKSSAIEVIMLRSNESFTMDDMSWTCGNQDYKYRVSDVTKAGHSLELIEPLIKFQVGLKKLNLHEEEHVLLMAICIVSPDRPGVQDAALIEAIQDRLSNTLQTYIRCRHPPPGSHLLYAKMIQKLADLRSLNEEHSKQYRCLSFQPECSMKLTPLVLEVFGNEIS

As for `C#C[C@]1(O)CC[C@H]2[C@@H]3CCC4=CC(=O)CC[C@@H]4[C@H]3CC[C@@]21C`, the AC50 in assay [1] was 5.17 µM (active); in assay [5] it was 17.1 µM (active); in [8] it was 11 µM (active); in assay [9] it was 20 µM (active). The result in [2], in assay [3], in [4], in [6] and in [7] was inactive.

Take `Cc1cc(C)c(O)c(C)c1`: the outcome in assay [1], in assay [2], in assay [3], in assay [4], in assay [5] and in assay [6] was inactive. The result in [7], in assay [8] and in [9] was inactive.

As to `CCCOC(=O)c1ccc(O)cc1`, the result in assay [10], in [1], in assay [2], in assay [3], in assay [4] and in [5] was inactive. Moreover, the result in [6], in [7], in assay [8] and in assay [9] was inactive.

`CN(C)C=O`: the outcome in assay [1], in assay [2], in [3], in [4], in assay [5] and in [6] was inactive. The outcome in [7], in assay [8] and in [9] was inactive.

Consider `NC(=O)N1C(=O)C(C(=O)c2cc(Cl)cs2)c2cc(F)c(Cl)cc21` (centres undefined), for which the outcome in assay [10], in assay [7] and in assay [9] was inactive. The concentration at half-maximal activity (AC50) in assay [1] is 14 µM (active); in assay [2] it was 2.77 µM (active); in assay [3], 37.5 µM (active); in assay [4], 11.4 µM (active); in [5], 15.2 µM (active); in [6] it was 9.99 µM (active). Besides, in assay [8], the AC50 was 12.7 µM (active).

Take `CCc1ccc(CCOc2ccc(CC3SC(=O)NC3=O)cc2)nc1` (centres undefined): the call in assay [10], in assay [1], in assay [2], in [3], in assay [4] and in [5] was inactive. In addition, the outcome in assay [6], in assay [7], in assay [8] and in assay [9] was inactive.

For `CC(C)(C)c1cc(C(C)(C)C)c(O)c(C(C)(C)C)c1`, the outcome in assay [1], in assay [3], in [5], in assay [6], in assay [8] and in [9] was inactive. The AC50 is 10.5 µM (active) in assay [2], 20 µM (active) in assay [4] and 6.29 µM (active) in assay [7].

As to `CCCCCCCCCCCCCC[N+](C)(C)C`, the outcome in [10], in assay [8] and in assay [9] was inactive. Moreover, the AC50 is 1.38 µM (active) in [1]; 5.8 µM (active) in assay [2]; 3.02 µM (active) in assay [3]; 1.95 µM (active) in [4]; 5.31 µM (active) in assay [5]; 5.28 µM (active) in [6].

On to `CCCCCCCCC(=O)O`, for which the outcome in assay [1], in assay [2], in assay [3], in [4], in assay [5] and in assay [6] was inactive. Also, the outcome in assay [7], in assay [8] and in assay [9] was inactive.

`O=C(OCCOCCOC(=O)c1ccccc1)c1ccccc1`: the result in assay [1], in [2], in assay [3], in assay [4], in assay [5] and in assay [6] was inactive. The result in assay [7], in assay [8] and in assay [9] was inactive.

As for `CCOC(=O)CC(O)(CC(=O)OCC)C(=O)OCC`, the outcome in assay [1], in assay [2], in assay [3], in assay [4], in assay [5] and in assay [6] was inactive. For the same compound, the result in [7], in [8] and in assay [9] was inactive.

With `c1ccc2cc3c(ccc4ccccc43)cc2c1`, the outcome in assay [10], in [1], in [4], in assay [5], in assay [6] and in assay [7] was inactive. Further, the result in [8] and in assay [9] was inactive. Also, the AC50 in assay [2] is 1.42 µM (active); in assay [3], 9.8 µM (active).

`CC(C)(C)CC(C)(C)c1ccc(O)c(-n2nc3ccccc3n2)c1`: the outcome in assay [10], in assay [1], in [2], in [3], in assay [4] and in assay [5] was inactive. In addition, the outcome in [6], in assay [7], in assay [8] and in assay [9] was inactive.

Regarding `O=c1c(-c2ccc(O)cc2)coc2cc(O)ccc12`, the result in [1], in assay [2], in assay [3], in assay [5], in assay [6] and in assay [7] was inactive. Further, the outcome in assay [8] and in [9] was inactive. In addition, the AC50 in [4] was 20 µM (active).

In the case of `O=[N+]([O-])c1ccc(O)cc1`, the outcome in assay [1], in assay [2], in assay [3], in assay [4], in assay [5] and in assay [6] was inactive. The result in assay [7], in assay [8] and in assay [9] was inactive.

Regarding `CC(C)CCCCCCOC(=O)CCCCC(=O)OCCCCCCC(C)C`, the outcome in assay [1], in [2], in assay [3], in assay [4], in assay [5] and in assay [6] was inactive. The result in assay [7], in [8] and in [9] was inactive.
